# Bioassay records from PubChem.
# 3CLpro inhibitor = SARS-CoV 3CLpro protease inhibition | P0C6X7 | AID 1706 | recombinant SARS-CoV 3CLpro, quenched FRET peptide cleavage | 290,000 compounds, 0.14% hits | inhibition, % at 6 µM; in the data active = inhibition above about 12%
# MazF activator = activators of E. coli MazEF toxin-antitoxin RNase. 350,000 compounds, 0.32% hits. activation, % at 20 µM. P0AE70. FAM/BHQ RNA-DNA oligo cleavage fluorescence, 5 h; in the data active = activation above about 50%
# Target sequence (P0AE70 whole entry, looked up): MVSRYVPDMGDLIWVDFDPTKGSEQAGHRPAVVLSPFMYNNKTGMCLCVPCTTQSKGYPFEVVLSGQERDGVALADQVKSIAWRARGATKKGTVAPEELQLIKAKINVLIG
# CCHF vOTU inh-1 = blocks the CCHF virus ovarian tumor domain protease. inhibition, % at 11.5 µM. AID 651958. CCHFV vOTU protease, Pep-AMC fluorescence. 370,000 compounds, 0.55% hits; note: 0% = vehicle wells with enzyme and 100% = no enzyme wells
# BJeLR viability = BJeLR cell viability loss. BJeLR (HRASV12) viability, CellTiter-Glo ATP luminescence, 48 h. inhibition, % (no concentration beside the values). 300,000 compounds, 0.17% hits; in the data active = inhibition above about 50%
# DUSP3 inh = blocks human VHR1 dual specificity phosphatase. AID 1654. recombinant VHR phosphatase, pNPP absorbance. 290,000 compounds, 0.52% hits. inhibition, % at 13.3 µM; in the data active = inhibition above about 50%
# Target sequence (P51452 whole entry, looked up): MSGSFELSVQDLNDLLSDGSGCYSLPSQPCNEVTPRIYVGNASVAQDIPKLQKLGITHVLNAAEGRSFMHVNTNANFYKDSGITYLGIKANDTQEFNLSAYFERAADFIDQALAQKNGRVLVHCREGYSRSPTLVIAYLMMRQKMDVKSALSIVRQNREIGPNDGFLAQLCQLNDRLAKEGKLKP
# CCHF vOTU inh-2 = confirmation of CCHF virus vOTU protease inhibitors; 1,900 compounds, 17% hits; inhibition, % at 11.5 µM; AID 686976; Recombinant CCHFV vOTU, Pep-AMC fluorescence; shares compounds with CCHF vOTU inh-1
# * = called active by the depositor; i = inactive; . = no result shown. Only some compounds are listed: those with a hit (about 1.4% of all), similar ones and a draw of the others. Cut-off read from the data, not from the text of the source, unless noted: active = inhibition above about 30%; inactive = the rest.
SMILES,3CLpro inhibitor,MazF activator,CCHF vOTU inh-1,BJeLR viability,DUSP3 inh,CCHF vOTU inh-2
Cc1ccc(Cn2cc(COC(=O)N3CCCC3)nn2)cc1,.,.,4,.,.,.
Nc1ccc2ccc(N)cc2c1,.,.,34*,.,.,-32
COC(=O)Nc1ccc(S(=O)(=O)N2CCC(C(=O)N(C)C3CCCCC3)CC2)cc1,-5,4,31*,1,9,-19
COC(=O)c1cc(-c2ccc(F)c(Cl)c2)c(=O)n2c1CCC2,.,.,0,.,.,.
CCOc1ccc(CCN2C(=S)N([C@@H](Cc3ccccc3)CN3CCCC3CN3C(=S)NC[C@@H]3Cc3ccccc3)C[C@@H]2Cc2ccc(O)cc2)cc1 (stereo partly drawn),.,.,30*,.,.,-5
CC(=O)N(C1=C(Cl)C(=O)c2ccccc2C1=O)C1CCCCC1,0,11,100*,33,5,98*
CCn1c2ccccc2c2cc(NC(=O)COC(=O)c3cc(Cl)cc(Cl)c3)ccc21,.,.,-5,.,.,.
CC(C)=CCC1=C(OCC(=O)O)C(=O)c2ccccc2C1=O,2,6,110*,-12,15,85*
O=C(c1ccco1)N1CCN(C(=O)c2ccc(CS(=O)c3ccc(Cl)cc3)o2)CC1 (stereo not drawn),1,5,39*,-18,15,-8
COc1ccc(-n2c(SCC(=O)Nc3ccc(S(=O)(=O)Nc4cc(C)nc(C)n4)cc3)nnc2-c2ccco2)cc1,.,.,1,.,.,.
CC(C)(C)c1ccc(Cn2nnc3c(=O)[nH]c(C4CCCN(C(=O)Cc5cccs5)C4)nc32)cc1 (stereo not drawn),5,-3,31*,0,24,4
Cn1cccc1[C@]1(O)C(=O)Nc2ccc(F)cc21,.,.,-3,.,.,.
CCOc1ccc(CCN2C(=O)C(=O)N([C@@H](CC(C)C)CN3CCC[C@H]3CN3C(=O)C(=O)NC[C@@H]3Cc3ccc(O)cc3)C[C@@H]2Cc2ccccc2)cc1,.,.,30*,.,.,-9
COC1C(OC(=O)/C=C/C=C/C=C/C=C/C(=O)O)CCC2(CO2)C1C1(C)OC1CC=C(C)C (stereo not drawn) (tested in a mixture with another compound),.,2,30*,.,.,3
CCCCCCCCN1C(=O)[C@@H](CC(=O)N2CCCCC2)C[C@@]2(C(=O)OC)C1=C[C@H](C(C)C)O[C@@H]2C1CC1,.,.,32*,.,.,8
Cc1ccc(/C=N/n2c(-c3cccnc3)n[nH]c2=S)s1,7,7,34*,19,8,-1
CCOc1ccc(NC(=NCc2ccc3c(c2)OCO3)SC2CC(=O)N(c3ccc(OCC)cc3)C2=O)cc1 (stereo not drawn),-1,-15,-9,-3,18,.
CCOc1ccc(N(CC(=O)NCc2ccc3c(c2)OCO3)C(=O)c2csnn2)cc1,-4,3,-4,-5,39,.
NC1=C(Cl)C(=O)c2ccccc2C1=O,.,15,81*,.,.,81*
CNCCc1ccc(OC)c(OC)c1,.,8,7,4,14,.
Cc1[nH]n(-c2ccccc2)c(=O)c1C(c1ccc([N+](=O)[O-])cc1)c1c(C)[nH]n(-c2ccccc2)c1=O,-5,6,.,2,-6,.
CCC(NC(=O)CCCN1C(=O)COc2ccc(C)cc21)c1ccccc1 (stereo not drawn),.,.,3,.,.,.
O=C(Nc1cc(Cl)ccc1F)C1CCCN(c2nnc(-n3cccc3)s2)C1 (stereo not drawn),.,.,6,.,.,.
COc1ccc(NS(=O)(=O)c2ccc3c(c2)[C@H]2C=CC[C@H]2[C@@H](c2ccc(C(=O)O)cc2)N3)cc1,2,-18,39*,6,-4,26
COc1ccc(NC(=O)c2ccc(OCC3CCCO3)cc2)cc1OC (stereo not drawn),.,6,38*,.,.,-14
SMILES,3CLpro inhibitor,MazF activator,CCHF vOTU inh-1,BJeLR viability,DUSP3 inh,CCHF vOTU inh-2
Cc1onc(-c2ccccc2Cl)c1C(=O)N1CCC(Cc2ccccc2)CC1,2,2,32*,-11,12,-23
COc1ccccc1NC(=O)c1ccc(Cl)c(S(=O)(=O)N2CCCCC2)c1,-1,0,11,-2,20,.
O=C(C1CCCO1)N1CCN(C2=Nc3ccccc3Sc3ccccc32)CC1 (stereo not drawn),.,.,13,.,.,.
CCCCOCCCNC(=O)C[C@@H]1C(=O)N(CCc2ccc(Cl)cc2)C2=CCCCC[C@]21C(=O)OC,.,.,8,.,.,.
COc1cccc(NC(=S)N(Cc2ccco2)C(C)c2ccco2)c1 (stereo not drawn),6,-1,-2,-4,17,.
CCCCCNC(=O)C(C#N)c1nc2ccccc2nc1N1CCCC1 (stereo not drawn),-1,-158,.,0,27,.
COc1ccc(C(=O)/C=C/c2ccc(OCc3ccccc3)cc2)cc1CSCC(=O)O,4,-9,36*,-6,-7,3
COc1ccc(N2CCN(CCNS(=O)(=O)c3cccs3)CC2)cc1,.,.,-5,.,.,.
O=C1CCCC/C1=C\Nc1ccc(O)cc1,3,5,35*,-7,10,2
O=C(NC1=C(NC2CCS(=O)(=O)C2)C(=O)c2ccccc2C1=O)c1ccccc1 (stereo not drawn),3,12,71*,40,8,69*
CCCCCCCCCCOC(=O)Cn1c(COc2ccc(Cl)cc2)[n+](C)c2ccccc21,5,-36,46*,-7,6,56*
COc1ccc(NC(=O)Nc2ccc3c(c2)C(=O)N([C@H](C)CO)C[C@H](C)[C@@H](CN(C)S(=O)(=O)c2cccs2)O3)cc1,.,0,10,.,.,.
COc1ccc(Cl)cc1N(CC(=O)NC1CC2CCC1C2)S(=O)(=O)c1ccccc1 (stereo not drawn),1,1,16,9,2,.
CN1CCN(C2=C(NS(=O)(=O)c3ccccc3)C(=O)c3ccccc3C2=O)CC1,-7,4,.,-2,32,.
Cc1ccc2nsnc2c1S(=O)(=O)N(CCO)Cc1cc2cc3c(cc2[nH]c1=O)OCCO3,-3,7,44*,-1,10,-5
COc1ccc(CN(C)C(=O)[C@H]2O[C@@H](n3ccc(=O)[nH]c3=O)[C@H](O)[C@@H]2O)cc1OC,.,.,30*,.,.,3
CCOC(=O)c1csc(NC(=O)C2CCCN(S(=O)(=O)c3ccc(Br)s3)C2)n1 (stereo not drawn),.,.,5,.,.,.
CCC(CO)Oc1cc(NCc2ccccc2)c2ncn(C(C)C)c2c1 (stereo not drawn),.,2,10,.,.,.
CCCC(=O)N1CCC[C@]2(CC[C@@H](CCC(=O)OCC)O2)C1,.,.,-6,.,.,.
Cc1ccc(C(=O)N2CCC(Oc3cccnc3)CC2)c(C)c1,.,.,-2,.,.,.
CC1CCCC(NC(=O)COC(=O)COc2cccc(F)c2)C1C (stereo not drawn),.,4,41*,.,.,-16
CN1CCN(CC(=O)n2c3c(c4ccccc42)CCCC3)CC1,3,2,45*,8,35,-1
COc1ccc(-c2cc(=O)n(CCC#N)[nH]2)cc1,1,-4,62*,1,1,-27
COC(=O)[C@]12C[C@H](CC(=O)N3CCC(c4ccccc4)CC3)C(=O)N(Cc3ccc4c(c3)OCO4)C1=C[C@H](C(C)(C)C)O[C@@H]2C,.,.,30*,.,.,-3
CC1(c2nnnn2Cc2ccccc2)CN(S(C)(=O)=O)CC(=O)N1Cc1cccs1 (stereo not drawn),.,.,5,.,.,.
